Results taken from the supplement of paper PMC13380429.
A number with no mark means an inactive call.

Tested on: Vero E6 infected with SARS-CoV-2
Assay: inhibition of SARS-CoV-2 cytopathic effect; higher = more antiviral protection, active = above 15
Conditions: 48 h

SMILES | inhibition of SARS-CoV-2 cytopathic effect (1 nM) | inhibition of SARS-CoV-2 cytopathic effect (8.33 nM) | inhibition of SARS-CoV-2 cytopathic effect (100 nM) | inhibition of SARS-CoV-2 cytopathic effect (833.33 nM) | inhibition of SARS-CoV-2 cytopathic effect (10000 nM)
Cc1cc(Nc2nc(N[C@@H](C)c3ncc(F)cn3)ncc2Cl)[nH]n1 | -1.19% | -0.46% | -0.68% | 0.25% | 0.25%
CCN1CCN(C(=O)Cc2ccc(Nc3ncc(F)c(Nc4ccc(C(=O)Nc5ccccc5Cl)cc4)n3)cc2)CC1 [aurora-a-inhibitor-i] | -0.07% | -0.73% | -0.58% | 0.9% | 4.49%
CN1CCN(CCCN2c3ccccc3Sc3ccc(C(F)(F)F)cc32)CC1 [trifluoperazine] | -0.89% | 1.64% | -3.09% | -4.01% | 14.5%
NC(=O)OCC(COC(N)=O)c1ccccc1 [felbamate] | 1.11% | 3.53% | -0.7% | 1.06% | 0.03%
CCOc1ccccc1-n1c(C(C)N2CCN(C(=O)COc3ccc(Cl)cc3)CC2)nc2ccccc2c1=O (stereo not given) [erastin] | -2.42% | -0.63% | -0.86% | -2.74% | 7.21%
COc1cc2ncnc(Oc3cccc(NC(=O)Nc4cc(C(C)(C)C(F)(F)F)on4)c3)c2cc1OC | -0.44% | 0.69% | 2.72% | -0.98% | -6.45%
COC(=O)c1cnn(-c2ccc(F)cc2F)c1/C=N/NC(=S)NC(C)(C)C | -1.1% | 0.05% | 2.03% | 3.03% | 6.39%
O=C1OCCN1/N=C/c1ccc([N+](=O)[O-])o1 [furazolidone] | 2.49% | 3.22% | 2.2% | 1.08% | 0.23%
Oc1ccc(O)cc1 [hydroquinone] | -0.8% | 2.88% | 1.25% | 1.2% | 1.62%
O=C(OC(C(F)(F)F)C(F)(F)F)N1CCC(C(O)(c2ccc3c(c2)OCO3)c2ccc3c(c2)OCO3)CC1 | -1.87% | 0.04% | -0.31% | -1.03% | 0.49%
CC(NC(C)(C)C)C(=O)c1cccc(Cl)c1 (stereo not given) [bupropion] | 1.88% | 2.11% | -0.69% | -0.93% | -2.06%
NC(=S)N/N=C/c1coc2ccccc2c1=O.[Cl][Cu][Cl] | 0.84% | -0.38% | 1.98% | -0.55% | 2.4%
O=c1c(O)c(-c2ccc(O)cc2O)oc2cc(O)cc(O)c12 [morin] | -1.74% | -0.07% | -0.4% | -4.13% | 0.27%
CCCCC1CCC(c2nc(-c3ccncc3)no2)CC1 (stereo not given) | 1.12% | 0.82% | -0.05% | 0.32% | 2.33%
CCOC(=O)[C@H](Cc1ccccc1)NC(=O)c1cc(Cl)c(OCCN2CCN(C)CC2)c(Cl)c1O | -1.93% | 1.91% | 0.81% | -1.07% | 2.79%
N[C@H](C(=O)O)c1ccc(O)c(C(=O)O)c1 [3-carboxy-4-hydroxyphenylglycine-(S)] | -1.22% | 0.105% | -0.545% | -1.18% | 0.39%
CN(C)CCCCC(=O)Nc1ccc(NC(=S)NC(=O)c2ccc(C(C)(C)C)cc2)cc1 [tenovin-6] | -2.53% | 0.01% | -0.72% | 4.3% | 18% (active)
CNC(=O)Oc1ccccc1OC(C)C [propoxur] | 2.55% | 4.24% | 3.02% | 2.09% | 2.81%
COc1cc2c(cc1OCCCN1CCCC1)N=C(N)C21CCC1 | -1.51% | 0.76% | 0.57% | 1.84% | 1.55%
C[C@@H]1CC[C@H]2[C@@H](C)C(=O)O[C@@H]3O[C@@]4(C)CC[C@@H]1[C@]32OO4 [artemisinin] | 0.52% | 0.05% | 3.13% | 3.83% | 1.16%
Cc1cc(Nc2cc(C)c(C#N)c(N[C@@H](C)CCCC(C)(C)O)n2)n[nH]1 | -1.85% | -0.28% | -1.25% | -6.81% | -8.95%

SMILES | inhibition of SARS-CoV-2 cytopathic effect (1 nM) | inhibition of SARS-CoV-2 cytopathic effect (8.33 nM) | inhibition of SARS-CoV-2 cytopathic effect (100 nM) | inhibition of SARS-CoV-2 cytopathic effect (833.33 nM) | inhibition of SARS-CoV-2 cytopathic effect (10000 nM)
O=C1NC(=O)/C(=C/c2ccc3c(c2)OC(F)(F)O3)S1 | 2.29% | 1.22% | -6.83% | -7.64% | -7.56%
Oc1ccc(Nc2nc(-c3ccc(Cl)cc3)cs2)cc1 | 0.33% | 0.67% | 2.65% | 1.03% | 3.81%
CN1C(=O)N(c2cc(Cl)cc(Cl)c2)C(=O)[C@@]1(C)Cc1ccc(Br)cc1 | -0.07% | -0.29% | -0.15% | -1.61% | -5.8%
CCCCNC(=O)[C@@H]1Cc2ccccc2N1C(=O)[C@@H](N)CC [butabindide] | 1.64% | 1.33% | -3.07% | 1.68% | 2.75%
CC/C=C\C/C=C\C/C=C\C/C=C\C/C=C\C/C=C\CCC(=O)OCC [doconexent-ethyl-ester] | -1.67% | 0.01% | 0.45% | 0.72% | 0.36%
O=C(/C=C/c1ccc(O)cc1)c1ccc(O)cc1O [isoliquiritigenin] | -2.47% | -0.17% | 1.21% | 0.63% | 10.8%
CC(C)C[C@H](NC(=O)[C@H](Cc1ccccc1)NC(=O)c1cnccn1)B(O)O [bortezomib] | 1.7% | 11% | 32.8% (active) | 27.1% (active) | 12.7%
O=C(Nc1ccc(C(=O)O)c(O)c1)c1ccccc1 [benzoylpas] | 0.82% | -2.28% | 0.45% | -0.08% | -0.85%
O=C(CN1CCN(C(=O)c2ccco2)CC1)Nc1cc(C(F)(F)F)ccc1Cl | 0.23% | -4.63% | -0.17% | 1.03% | 5.23%
COc1ccc(CCN(C)CCCN2CCc3cc(OC)c(OC)cc3CC2=O)cc1OC [zatebradine] | 0.14% | 1.94% | 1.29% | 0.25% | -2.07%
CC1(C)CC(O)CC(C)(C)N1[O] [tempol] | 9.35% | 1.45% | -0.66% | 1.43% | 1.53%
Cc1cc(Nc2cc(N3CCN(C)CC3)nc(Sc3ccc(NC(=O)C4CC4)cc3)n2)n[nH]1 [tozasertib] | -0.96% | -0.86% | -0.22% | 0.2% | -4.18%
COc1cc(/C=C(\C#N)C(N)=O)cc(CSc2nc3ccccc3s2)c1O [tyrphostin-AG-825] | 2.84% | 1.12% | 0.69% | -0.02% | 0.99%
Nc1nc2ccc(OC(F)(F)F)cc2s1 [riluzole] | -0.39% | -3.06% | 0.81% | 3.82% | 1.88%
N[C@@H](CCC(=O)N[C@@H](CS)C(=O)NCC(=O)O)C(=O)O [glutathione] | 0.94% | 0.93% | 1.6% | -0.69% | 1.39%
Cc1cccc(C)c1OCC(C)N (stereo not given) [mexiletine] | 4.03% | 3.45% | 2.85% | 7.08% | 5.03%
CC(N)Cc1ccc(O)cc1 (stereo not given) [hydroxyamphetamine] | 1.55% | -1.8% | 2.28% | 0.63% | 1.86%
CN(C)CCN(C)CCc1ccc(Cl)c(Cl)c1 | -3% | -0.98% | 1.41% | -3.83% | -3.28%
NC(=O)c1nc(F)cnc1O [Favipiravir] | -0.26% | 1.4% | -0.55% | 1.38% | -0.22%
CNC(=O)c1nn(C)c2c1C(C)(C)Cc1cnc(Nc3ccc(N4CCN(C)CC4)cc3)nc1-2 | 0.32% | 0.79% | 1.17% | -4.6% | -10.3%
CCC(CC)C(c1ccc(Nc2nc3ccccc3s2)cc1)n1cncn1 (stereo not given) [talarozole] | 3.05% | 0.68% | 0.42% | 1.31% | 4.15%
